Measurements from the supplement of paper PMC9925115.
± gives the uncertainty stated by the source.

The compounds below were run on FLX1 (assay: cell viability z-score within plate (CellTiter-Glo), mean of 3 biological replicates; higher = higher viability relative to plate (less growth inhibition)). Conditions: 2 µM; time (hr): 120.
Protocol: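 FLX1 fibrolamellar carcinoma cells (DNAJB1-PRKACA fusion), 600 cells/well in 384-well plates, treated with a Selleck kinase inhibitor library (L1200) at 2 uM for 5 days (120 hr); viability by CellTiter-Glo. A z-score was computed within each plate and averaged over three biological replicates.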
`O=C(NOC[C@H](O)CO)c1ccc(F)c(F)c1Nc1ccc(I)cc1F` was tested, and the “cell viability z-score within plate” value was -1.16 ± 0.84.
In the case of `CNC(=O)c1ccc(C)c(-n2c(C)cc(OCc3ccc(F)cc3F)c(Br)c2=O)c1`, the “cell viability z-score within plate” value is reported as 0.325 ± 0.62.
For `CN1CCN(c2ccc(Nc3cc(-c4cccc(-n5ccc6cc(C7CC7)cc(F)c6c5=O)c4CO)cn(C)c3=O)nc2)CC1`, the “cell viability z-score within plate” value was -0.244 ± 0.38.
For `O=C(O)c1ccc(Nc2ncc3c(n2)-c2ccc(Cl)cc2C(c2c(F)cccc2F)=NC3)cc1`, the “cell viability z-score within plate” value was 1.2 ± 0.42.

The compounds below were run on FLX1 + dox-induced PRKAR1A G325D (assay: difference in log2 fold change of viability vs plate median (dox-induced PRKAR1A G325D minus uninduced); higher = compound less effective when PKA is inhibited). Conditions: concentration: not stated (2 or 5 uM); 5 days.
Protocol: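 For each plate a log2 fold change vs the plate median was derived, and the values without dox were subtracted from those with dox, averaged over three biological replicates.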
In the case of `OCCn1cc(-c2ccc3c(c2)CC/C3=N\O)c(-c2ccncc2)n1`, the “difference in log2 fold change of viability” value (shortened to “difference in log2 fold change”) is reported as 0.00993.
With `O=C(NOC[C@H](O)CO)c1ccc(F)c(F)c1Nc1ccc(I)cc1F` the “difference in log2 fold change” value was -1.04.
In the case of `COc1ccc(-c2cc3c(C)nc(N)nc3n([C@H]3CC[C@H](OCCO)CC3)c2=O)cn1`, the “difference in log2 fold change” value is reported as 0.605.
With `CC(C)CCN1c2nc(Nc3cc(F)c(O)c(F)c3)ncc2N(C)C(=O)C1C` (stereo not given) the “difference in log2 fold change” value was -0.074.
`Nc1nc(N)c2nc(-c3cccc(O)c3)c(-c3cccc(O)c3)nc2n1` was tested, and the “difference in log2 fold change” value was 0.117.
For `N#CC(=C(/N)Sc1ccccc1N)/C(C#N)=C(\N)Sc1ccccc1N`, the “difference in log2 fold change” value was 0.518.
For `CNC(=O)c1ccc(C)c(-n2c(C)cc(OCc3ccc(F)cc3F)c(Br)c2=O)c1`, the “difference in log2 fold change” value was 0.455.
For `C=CC(=O)Nc1ccc2ncnc(Nc3ccc(OCc4cccc(F)c4)c(Cl)c3)c2c1`, the “difference in log2 fold change” value was -0.53.
In the case of `CN1CCN(c2ccc(Nc3cc(-c4cccc(-n5ccc6cc(C7CC7)cc(F)c6c5=O)c4CO)cn(C)c3=O)nc2)CC1`, the “difference in log2 fold change” value is reported as -0.059.
`Nc1nc(N)c(N=O)c(OCC2CCCCC2)n1` was tested, and the “difference in log2 fold change” value was -0.216.
With `COc1c(C)c(C(=O)c2ccc(N)c(C(=O)O)c2)n2ccccc12` the “difference in log2 fold change” value was 0.093.
`COc1cc(N2CCC(N)CC2)ccc1Nc1ncc(Cl)c(-c2c[nH]c3ccccc23)n1` was tested, and the “difference in log2 fold change” value was 0.0117.
`Nc1ncnc2c1c(-c1cnc3[nH]ccc3c1)nn2C1CCCC1` was tested, and the “difference in log2 fold change” value was 0.363.
In the case of `COc1cc2nccc(Oc3ccc(NC(=O)Nc4cc(C)on4)c(Cl)c3)c2cc1OC` [Tivozanib (AV-951)], the “difference in log2 fold change” value is reported as -0.0533.
In the case of `Cc1c(F)cc(C(=O)NC2CC2)cc1-c1ccc(C(=O)NCC(C)(C)C)cn1`, the “difference in log2 fold change” value is reported as -0.0149.
With `CCC(=O)Nc1cccc(Oc2nc(Nc3ccc(N4CCN(C)CC4)cc3OC)ncc2Cl)c1` the “difference in log2 fold change” value was -0.831.
`COc1ccc(S(=O)(=O)N(C(C)=O)c2ccccc2/C=C/c2cc[n+]([O-])cc2)cc1` was tested, and the “difference in log2 fold change” value was 0.0942.
In the case of `Cn1cc(C2=C(c3ccc(Cl)cc3Cl)C(=O)NC2=O)c2ccccc21`, the “difference in log2 fold change” value is reported as 0.189.
In the case of `O=C1NC(=O)C(=Cc2ccc(-c3ccc(F)cc3)o2)S1` (stereo in doubt), the “difference in log2 fold change” value is reported as -0.0657.
In the case of `COc1cc2ncnc(Oc3ccc(CC(=O)Nc4cnn(C(C)C)c4)cc3)c2cc1OC`, the “difference in log2 fold change” value is reported as -0.126.
`N#CCNC(=O)c1ccc(-c2ccnc(Nc3ccc(N4CCOCC4)cc3)n2)cc1` [Momelotinib (CYT387)] was tested, and the “difference in log2 fold change” value was 0.708.
For `CCC[C@H](NC(=O)/C(C#N)=C/c1cccc(Br)n1)c1ccccc1` [Degrasyn (WP1130)], the “difference in log2 fold change” value was 0.135.
In the case of `Cc1ccc(F)c(NC(=O)Nc2ccc(-c3cccc4[nH]nc(N)c34)cc2)c1` [Linifanib (ABT-869)], the “difference in log2 fold change” value is reported as 0.386.
In the case of `Clc1ccc(C2(c3ccc(-c4cn[nH]c4)cc3)CCNCC2)cc1`, the “difference in log2 fold change” value is reported as 0.734.
With `CN(C)C/C=C/C(=O)Nc1cc2c(Nc3ccc(F)c(Cl)c3)ncnc2cc1O[C@H]1CCOC1` [Afatinib (BIBW2992)] the “difference in log2 fold change” value was -1.66.
In the case of `COc1ccc(-c2ccc3c(N4CCOC[C@@H]4C)nc(N4CCOC[C@@H]4C)nc3n2)cc1CO`, the “difference in log2 fold change” value is reported as 1.55.
For `C#Cc1cccc(Nc2ncnc3cc(OC)c(OCCCCCCC(=O)NO)cc23)c1`, the “difference in log2 fold change” value was -0.131.
For `O=C1NC(=O)C(c2ccccc2[N+](=O)[O-])=C1Nc1ccc(O)c(Cl)c1`, the “difference in log2 fold change” value was -0.00686.
`CCc1ccc(/C=C2/SC(=S)NC2=O)cc1` was tested, and the “difference in log2 fold change” value was 0.116.
With `NCC(=O)Nc1ccc(-n2nc(C(F)(F)F)cc2-c2ccc3c(ccc4ccccc43)c2)cc1` the “difference in log2 fold change” value was 0.186.
In the case of `CNc1nc(Nc2cn(C(C)(C)C#N)nc2C)ncc1C(F)(F)F`, the “difference in log2 fold change” value is reported as 0.145.
For `O=C(O)c1ccc(Nc2ncc3c(n2)-c2ccc(Cl)cc2C(c2c(F)cccc2F)=NC3)cc1`, the “difference in log2 fold change” value was -0.0396.
For `COC(=O)c1ccc2c(c1)NC(=O)/C2=C(\Nc1ccc(N(C)C(=O)CN2CCN(C)CC2)cc1)c1ccccc1` [Nintedanib (BIBF 1120)], the “difference in log2 fold change” value was -4.27.
For `O=C(c1cccc(Cl)c1F)N1CCN(Cc2cccc(Nc3nccs3)n2)CC1`, the “difference in log2 fold change” value was -0.738.
With `COc1cc2c(Oc3ccc(NC(=O)C4(C(=O)Nc5ccc(F)cc5)CC4)cc3F)ccnc2cc1OCCCN1CCOCC1` the “difference in log2 fold change” value was -0.0914.
With `O=C(O)[C@]1(Cc2cccc(Nc3nccs3)n2)CC[C@@H](Oc2cccc(Cl)c2F)CC1` the “difference in log2 fold change” value was -0.795.
